A number with no mark means an inactive call. Inconclusive results are not listed. Where a call stands in place of a potency, no number is given. The source made the active and inactive calls. Calls come from the whole dose curve; as a rule, active = well fitted curve in the direction sought with a large enough effect; inconclusive = small, poorly fitted or top-dose-only effect, or another doubt; inactive = no such curve, though single readings can be large; an effect the other way counts as inactive or inconclusive. Where a SMILES comes first, the peptide text is derived from it. Bridges are numbered along the chain shown (N, C = ends). [ ]: non-standard residue; d: D form. NMeY = CN[CH](Cc1ccc(O)cc1)C(=O)O
Key:
[1] = target: Glutathione peroxidase 1 (Homo sapiens) (UniProt P07203); assay: Primary qHTS Assay for Inhibitors of Recombinant Selenoprotein Glutathione Peroxidase 1 (GPX1) (AID 1845191); note: nearly all actives have a fitted effect of over 65% in size
Glutathione peroxidase 1 (Homo sapiens), sequence (P07203 whole entry, looked up): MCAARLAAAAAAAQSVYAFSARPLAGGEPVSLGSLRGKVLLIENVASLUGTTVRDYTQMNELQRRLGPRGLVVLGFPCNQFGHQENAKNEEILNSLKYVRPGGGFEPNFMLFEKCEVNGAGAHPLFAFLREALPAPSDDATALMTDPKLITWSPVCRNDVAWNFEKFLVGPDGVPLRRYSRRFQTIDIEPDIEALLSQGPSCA
How it was run: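 GR-coupled assay: compounds preincubated 30 min at room temperature with GPX1, then reaction started with CHP; final 10 nM GPX1, 1 mM GSH, 0.5 mM CHP, 0.5 mM NADPH, 100 nM GR, 0.01% BSA, pH 7.5 Tris buffer. NADPH fluorescence (340/450 nm) read at 0 and 15 min.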

[2] = target: Phospholipid hydroperoxide glutathione peroxidase GPX4 (Homo sapiens) (UniProt P36969); assay: Primary qHTS Assay for Inhibitors of Recombinant Selenoprotein Glutathione Peroxidase 4 (GPX4) (AID 1845192); note: nearly all actives have a fitted effect of over 65% in size; for activity change, negative = inhibition: series mostly up to about 50 µM
Phospholipid hydroperoxide glutathione peroxidase GPX4 (Homo sapiens), sequence (P36969 whole entry, looked up): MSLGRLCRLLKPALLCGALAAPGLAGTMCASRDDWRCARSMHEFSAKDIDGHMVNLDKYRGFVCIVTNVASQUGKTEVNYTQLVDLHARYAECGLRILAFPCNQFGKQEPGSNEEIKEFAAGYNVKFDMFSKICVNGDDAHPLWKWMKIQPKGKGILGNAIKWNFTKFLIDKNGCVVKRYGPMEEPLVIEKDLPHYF
How it was run: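 GR-coupled assay: recombinant GPX4 preincubated 30 min with compound at room temperature; final 200 nM GPX4, 1 mM GSH, 0.5 mM cumene hydroperoxide, 0.5 mM NADPH, 100 nM GR, 0.01% BSA, pH 7.5 Tris. NADPH fluorescence (340/450 nm) read at 0 and 15 min.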

[3] = target: Luciferin 4-monooxygenase (Photinus pyralis) (UniProt P08659); assay: Primary firefly luciferase (FLuc) qHTS assay for identification of artifact compounds. (AID 1845220); note: nearly all actives have a fitted effect of over 60% in size; for activity change, negative = inhibition: series mostly up to about 54 µM
How it was run: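 D-luciferin and ATP (10 uM each, final) in Tris acetate buffer pH 7.6 were incubated with compounds for 15 min at room temperature. The reaction was started with 10 nM Photinus pyralis luciferase and luminescence read after 5 min. Percent inhibition was fitted to a 4-parameter Hill equation.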

[4] = Primary fluorescence-based thiol-reactive (MSTI) qHTS assay for identification of artifact compounds. (AID 1845221); note: nearly all actives have a fitted effect of over 65% in size; note: potency is the fitted concentration of half-maximal effect;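 for activity change, negative = thiol reactive: series mostly up to about 54 µM; thiol-reactive compounds lower the probe fluorescence signal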
How it was run: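 Curve-fitted percent inhibition (4-parameter Hill) derived from fluorescence, Ex 525/Em 598 nm, scaled with Acetyl-MSTI and MSTI; 1 h incubation at room temperature.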

[5] = system: Nanoluciferase (engineered Oplophorus gracilirostris luciferase); assay: Primary Nanoluciferase (NLuc) qHTS assay for identification of artifact compounds. (AID 1845222); note: potency is the fitted concentration of half-maximal effect; for activity, negative = inhibition: series mostly up to about 54 µM
How it was run: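 Diluted conditioned medium from NLuc-expressing S16 cells treated with compounds for 15 min at room temperature, then Nano-Glo substrate added; luminescence read after 5 min. Percent inhibition versus no-enzyme and DMSO controls fitted to 4-parameter Hill equation.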

[6] = Primary redox qHTS assay for identification of artifact compounds. (AID 1845223); note: potency is the fitted concentration of half-maximal effect
How it was run: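 Amplex Red (25 uM) and HRP (250 mU/mL) in HBSS, with compounds for 15 min, then 250 uM DTT for 30 min, room temperature, dark. Fluorescence 525/598 nm read; normalized to DMSO and 10 uM DA3003; Hill fit.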

SMILES | Potency [1] | Potency [2] | Potency [3] | Potency [4] | Potency [5] | Potency [6] | activity change, negative = inhibition [3] | activity change, negative = thiol reactive [4] | activity, negative = inhibition [5] | redox activity (% of DA3003) [6]
C=C1C(=O)O[C@H](CCC)[C@H]1C(=O)O | inactive | inactive | inactive | inactive | inactive | inactive | – | – | – | –
COc1ccc(C(=O)C2CCN(CC(=O)N(Cc3nc4c(c(=O)[nH]3)COCC4)CC3CC3)CC2)cc1 | inactive | inactive | inactive | inactive | inactive | inactive | – | – | – | –
CC(C)c1nnc(-c2ccc(-c3ccccc3)nc2)n1-c1cccc2nonc12 | inactive | inactive | inactive | inactive | inactive | inactive | – | – | – | –
CCc1cc(CN2CC(C(=O)O)C2)sc1-c1noc(-c2ccc(Oc3ccccc3)cc2)n1 | inactive | inactive | inactive | inactive | inactive | inactive | – | – | – | –
CC1=C2C[C@H]3O[C@@]3(C)CCC3O[C@@]3(C)C[C@@]2(O)OC1=O (some centres undefined) | inactive | inactive | inactive | inactive | inactive | inactive | – | – | – | –
COc1ccc([C@@]2(O)c3c(ccc(CC=C(C)C)c3O)NC(=O)[C@@H]2OC)cc1 | inactive | inactive | inactive | inactive | inactive | inactive | – | – | – | –
CN(C)CCn1cc(S(=O)(=O)c2cccc(F)c2)c2cccnc21 | inactive | inactive | inactive | inactive | inactive | inactive | – | – | – | –
CC(=O)O[C@@H]1c2c(C)coc2C(=O)[C@@]23O[C@@H]2CC[C@H](C)[C@@]13C | inactive | inactive | inactive | inactive | inactive | inactive | – | – | – | –
CC(C)c1ccc(CO)cc1O[C@@H]1O[C@H](CO)[C@@H](O)[C@H](O)[C@H]1O | inactive | inactive | inactive | 13.1 µM (active) | inactive | inactive | – | – | – | –
CC(C)CCC[C@@H](C)[C@H]1CC[C@H]2[C@@H]3CC(=O)[C@H]4C[C@@H](O)CC[C@]4(C)[C@H]3CC[C@]12C | inactive | inactive | inactive | inactive | inactive | inactive | – | – | – | –
Cc1noc(-c2ccc(-c3ccc(CC(=O)O)cc3)cc2)c1NC(=O)O[C@H](C)c1ccccc1 | inactive | inactive | inactive | inactive | 10.7 µM (active) | inactive | – | – | – | –
O=C(NCc1ccc(S(=O)(=O)c2cc(F)cc(F)c2)cc1)c1ccc2nccn2c1 | inactive | inactive | inactive | inactive | inactive | inactive | – | – | – | –
COc1c2c(cc3c1-c1c(cc4c(c1OC)OCO4)CC(C)C(C)C3)OCO2 (centres undefined) | inactive | inactive | inactive | inactive | inactive | inactive | – | – | – | –
CC[C@]12C=CCN3CC[C@@]4(c5cc([C@@]6(C(=O)OC)C[C@H]7C[C@@H](C(C)(F)F)CN(Cc8c6[nH]c6ccccc86)C7)c(OC)cc5N(C)[C@H]4[C@@](O)(C(=O)OC)[C@@H]1OC(C)=O)[C@@H]32 | inactive | inactive | inactive | inactive | inactive | inactive | – | – | – | –
CC(C)C[C@H](CC(=O)NO)C(=O)N[C@@H](Cc1ccc2ccccc2c1)C(=O)N[C@@H](C)C(=O)NCCN | inactive | inactive | inactive | inactive | inactive | inactive | – | – | – | –
O=C(Nc1ccccc1-c1cn2c(CN3CCNCC3)csc2n1)c1ccc2ccccc2n1 | inactive | inactive | inactive | inactive | inactive | inactive | – | – | – | –
CCCCOC(=O)NC(=O)C1c2ccccc2Oc2ccccc21 | inactive | inactive | inactive | inactive | inactive | inactive | – | – | – | –
CC12CCC(=O)C=C1C(O)CC1C2C(O)CC2(C)C1CC[C@]2(O)C(=O)CO (some centres undefined) | inactive | inactive | – | – | – | – | 2.02% [at 11.6 µM] | -1.91% [at 11.5 µM] | 4.05% [at 11.6 µM] | -2.06% [at 11.5 µM]
CC1OC2OC(=O)C3(C)CC4=C(CO)C5=C(CC(=O)C4(C)C(C1=O)C23)C(C)(C)OC(=O)C5 (centres undefined) | inactive | inactive | inactive | inactive | inactive | inactive | – | – | – | –
CC1(C)CC[C@]2(C(=O)O[C@@H]3O[C@H](CO)[C@@H](O)[C@H](O)[C@H]3O)CC[C@]3(C)C(=CCC4[C@@]5(C)CC[C@H](O[C@@H]6O[C@H](C(=O)O)[C@@H](O)[C@H](O[C@@H]7O[C@H](CO)[C@H](O)[C@H](O)[C@H]7O)[C@H]6O)C(C)(C)C5CC[C@]43C)C2C1 (some centres undefined) | inactive | inactive | – | – | – | – | -3.44% [at 11.6 µM] | 172% [at 11.5 µM] | 3.94% [at 11.6 µM] | 0.97% [at 11.5 µM]

SMILES | Potency [1] | Potency [2] | Potency [3] | Potency [4] | Potency [5] | Potency [6] | activity change, negative = inhibition [3] | activity change, negative = thiol reactive [4] | activity, negative = inhibition [5] | redox activity (% of DA3003) [6]
C=C(C)C(=O)O[C@H]1C[C@@](C)(O)C(=O)CC(O)/C(C)=C\[C@H]2OC(=O)C(=C)[C@H]12 (some centres undefined) | inactive | inactive | inactive | 2.93 µM (active) | inactive | inactive | – | – | – | –
COC(=O)C1=CO[C@@H](O[C@@H]2O[C@H](CO)[C@@H](O)[C@H](O)[C@H]2O)[C@@H]2[C@@](C)(O)[C@@H](OC(=O)/C=C/c3ccc(O)cc3)C[C@]12O | inactive | inactive | inactive | 3.27 µM (active) | inactive | inactive | – | – | – | –
C[C@@H]1CCC2C(C)(C)[C@H](O)CC[C@]2(C)[C@@]12Cc1c(O)cc3c(c1O2)CN([C@@H](CCC(=O)O)C(=O)O)C3=O (some centres undefined) | inactive | inactive | inactive | inactive | inactive | inactive | – | – | – | –
CC(C)c1cc(C(=O)N2CC[C@H](NC(=O)C3CC3)C2)n[nH]1 | inactive | inactive | inactive | inactive | inactive | inactive | – | – | – | –
CC(=O)NC1=NN(C(C)=O)C(C)(c2ccccc2)S1 (centres undefined) | inactive | inactive | inactive | inactive | inactive | inactive | – | – | – | –
CC1=CCC(C(C)(C)O[C@@H]2O[C@H](CO[C@@H]3O[C@@H](C)[C@H](O)[C@@H](O)[C@H]3O)[C@@H](O)[C@H](O)[C@H]2O)CC1 (some centres undefined) | inactive | inactive | inactive | inactive | inactive | inactive | – | – | – | –
CCOCc1cc(OC)c(-c2ccc(C[C@H](NC(=O)c3c(F)cccc3F)C(=O)O)cc2)c(OC)c1 | inactive | inactive | inactive | inactive | inactive | inactive | – | – | – | –
CC(=O)O[C@]1(C(C)=O)CC[C@H]2[C@@H]3C[C@H](C)C4=CC(=O)C=C[C@]4(C)[C@@]3(F)[C@@H](O)C[C@@]21C | inactive | inactive | inactive | inactive | inactive | inactive | – | – | – | –
CCC(C)C1NC(=O)C2CCCN2C(=O)C(NC(C)=O)C(C)OC(=O)C(Cc2ccc(OC)cc2)N(C)C(=O)C2CCCN2C(=O)C(C(C)C)NC1=O (centres undefined) (Ac-TPIVP[NMeY](Me); ester 1-C; configuration not given here) | inactive | inactive | inactive | inactive | inactive | inactive | – | – | – | –
OC/C=C/C=C/[C@H]1Cc2cc(O)cc(O)c2O1 | inactive | inactive | inactive | 8.44 µM (active) | inactive | 18.9 µM (active) | – | – | – | –
COc1cc2c(cc1OC)N1C(=O)C[C@]34C=CCN5CC[C@@H]2[C@@H](CC3)[C@]514 | inactive | inactive | inactive | inactive | inactive | inactive | – | – | – | –
O=C(Nc1ccccc1)N1CCN(Cc2ccc3ccccc3n2)CC1 | inactive | inactive | inactive | inactive | inactive | inactive | – | – | – | –
CCC(C)C(=O)OC1CC(C)C=C2C=CC(C)C(CCC(O)CC(O)CC(=O)O)C21 (centres undefined) | inactive | inactive | inactive | inactive | inactive | inactive | – | – | – | –
CC1(C)CC[C@]2(C(=O)O)CC[C@]3(C)C(=CCC4[C@@]5(C)CC[C@H](O[C@@H]6O[C@H](CO)[C@@H](O)[C@H](O)[C@H]6O[C@@H]6O[C@H](CO)[C@@H](O)[C@H](O)[C@H]6O)[C@@](C)(CO)C5CC[C@]43C)[C@@H]2C1 (some centres undefined) | inactive | inactive | inactive | inactive | inactive | inactive | – | – | – | –
CCCCc1ccc(C(=O)Nc2cc(-c3ccc(Cl)cc3)nn2-c2ccc(Cl)cc2)cc1 | inactive | inactive | inactive | inactive | inactive | inactive | – | – | – | –
CC/C=C/CC1=C(CCCCC(CCC(=O)O)OC(C)=O)CCC1=O (centres undefined) | inactive | inactive | inactive | inactive | inactive | inactive | – | – | – | –
CCO[C@@H]1OC(=O)C[C@@H]1NC(=O)[C@@H]1CCCN1C(=O)[C@@H](NC(=O)c1ccc(N)c(Cl)c1)C(C)(C)C | inactive | inactive | inactive | inactive | inactive | inactive | – | – | – | –
C/C1=C\CCC(C)CCO[C@@H]2O[C@H](CO[C@@H]3OC[C@H](O)[C@H](O)[C@H]3OC1=O)[C@@H](O)[C@H](O)[C@H]2O (some centres undefined) | inactive | inactive | inactive | 8.22 µM (active) | inactive | inactive | – | – | – | –
Cc1cc(Nc2ncc3cc(-c4c(Cl)cccc4Cl)c(=O)n(C)c3n2)ccc1F | inactive | inactive | inactive | inactive | inactive | inactive | – | – | – | –

— PubChem BioAssay (NCATS)
